According to PMC4336329 (PLoS ONE, 2015):
Among all 310,000 compounds or so, about 14,000 (4.5%) showed an effect of 50% or more. The effect is printed as a negative number. The list comes from a sample in which strong results are over-represented; it also holds similar structures and randomly drawn compounds.

target: human ether-à-go-go-related gene (hERG) potassium channel (human, UniProt Q12809); assay: primary screen, population patch clamp on CHO cells stably expressing hERG; higher = less effect of the substance
Sequence (Q12809 whole entry, looked up): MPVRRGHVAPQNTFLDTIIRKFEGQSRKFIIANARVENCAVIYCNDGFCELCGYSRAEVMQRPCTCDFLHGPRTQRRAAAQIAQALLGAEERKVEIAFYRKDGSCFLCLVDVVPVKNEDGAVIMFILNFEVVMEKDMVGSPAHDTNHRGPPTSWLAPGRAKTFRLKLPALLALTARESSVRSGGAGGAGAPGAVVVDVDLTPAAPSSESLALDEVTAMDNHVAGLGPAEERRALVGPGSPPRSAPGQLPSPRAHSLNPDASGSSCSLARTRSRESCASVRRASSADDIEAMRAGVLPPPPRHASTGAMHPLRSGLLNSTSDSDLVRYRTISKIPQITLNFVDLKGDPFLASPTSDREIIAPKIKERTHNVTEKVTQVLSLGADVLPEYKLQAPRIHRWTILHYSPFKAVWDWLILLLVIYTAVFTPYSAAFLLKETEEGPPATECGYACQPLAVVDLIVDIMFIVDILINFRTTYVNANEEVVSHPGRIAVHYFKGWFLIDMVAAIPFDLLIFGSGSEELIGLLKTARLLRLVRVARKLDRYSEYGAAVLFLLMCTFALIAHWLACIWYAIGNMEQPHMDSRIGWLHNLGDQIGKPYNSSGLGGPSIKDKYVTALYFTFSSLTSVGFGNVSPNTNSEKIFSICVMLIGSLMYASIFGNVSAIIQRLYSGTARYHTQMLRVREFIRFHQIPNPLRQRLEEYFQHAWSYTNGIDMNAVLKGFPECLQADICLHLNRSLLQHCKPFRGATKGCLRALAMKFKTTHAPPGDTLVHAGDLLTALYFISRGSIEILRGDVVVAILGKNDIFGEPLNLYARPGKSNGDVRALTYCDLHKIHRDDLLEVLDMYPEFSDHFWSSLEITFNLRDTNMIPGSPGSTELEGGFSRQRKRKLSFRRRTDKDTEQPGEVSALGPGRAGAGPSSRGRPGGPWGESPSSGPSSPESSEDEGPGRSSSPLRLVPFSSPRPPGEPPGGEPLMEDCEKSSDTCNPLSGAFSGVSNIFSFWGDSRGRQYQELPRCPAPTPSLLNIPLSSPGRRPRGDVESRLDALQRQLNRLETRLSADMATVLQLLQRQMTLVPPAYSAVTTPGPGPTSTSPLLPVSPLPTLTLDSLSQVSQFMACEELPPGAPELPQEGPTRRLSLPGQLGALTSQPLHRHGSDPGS
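Also: peak tail current of the secondary pulse compared with the same well before compound.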

SMILES | hERG current change (%, negative = inhibition) at 10uM
C=CCc1ccc(OCC(O)CN2CCc3ccccc3C2)c(OC)c1.Cl (stereo not shown) | -68.8%
Cc1ccc(NC(=O)NCc2ccccn2)cc1 | 37.7%
CCOc1ccc(C(C)NC(=O)c2ccc3c(c2)NC(=O)C(C)S3)cc1OCC (stereo not shown) | 1.73%
COc1ccc(-c2nnc(SC(C(=O)c3c[nH]c4ccccc34)c3ccccc3)n2N)cc1OC (stereo not shown) | 2.03%
Cc1cc(Cl)ccc1OCC(=O)N1CCCCC1 | -0.846%
Cc1nonc1OCCNCCNc1ccccc1[N+](=O)[O-] | -23.4%
O=C(Nc1cccc([N+](=O)[O-])c1)c1ccc2c(c1)OCCO2 | 11.9%
O=C(O)c1ccccc1C1Nc2ccccc2C(=O)N1CCCN1CCOCC1 (stereo not shown) | 18.4%
O=C(Nc1ccc(C(=O)N2CCCC2)cc1)c1ccc(F)cc1Cl | 0.232%
CCC(C)N(C)Cc1cccc(C2(O)CCN(S(=O)(=O)c3ccc(F)cc3)CC2)c1 (stereo not shown) | -69.3%
Cc1cccc(N=Nc2ccc(O)c3ncccc23)c1 | -8.51%
CCN1CCN(CC(O)COC(c2ccccc2)c2ccccc2C)CC1.O=C(O)C(=O)O (stereo not shown) | -10.6%
Cn1c(N2CCOCC2)cc(=O)n(C)c1=O | -18.2%
CCN1C(=O)CC(N2CCN(c3ccc(C(=O)c4ccncc4)cc3)CC2)C1=O (stereo not shown) | -12.3%
O=C(c1ccco1)N1CCN(c2ncnc3sc4c(c23)CCC4)CC1 | -56.6%
CCN1CCC(N2CCN(c3ccccc3OC)CC2)CC1 | 11.7%
Cn1c(CCNC(=O)c2cccs2)nnc1SCC(=O)Nc1nc(-c2ccccc2)cs1 | -7.06%
CC(=O)N1CCN(CCN=CC2=C(O)CC(c3ccco3)CC2=O)CC1 (stereo not shown) | 1.17%
O=C(NCCc1ccccc1)/C(=C\c1cccc([N+](=O)[O-])c1)NC(=O)c1ccco1 | -78.6%
CSCCC(=O)N1CCC(n2nccc2NC(=O)CCCc2ccccc2)CC1 | -5.8%
Cc1[nH]nc2c1C1(CCN(Cc3ccccc3)CC1)C(C#N)=C(N)O2 | -42%
N#Cc1ccc(CSc2nnc(COc3ccccc3)n2-c2ccccc2)cc1 | -52.3%

SMILES | hERG current change (%, negative = inhibition) at 10uM
O=C(NCc1cccs1)C1CCN(S(=O)(=O)c2cccc([N+](=O)[O-])c2)CC1 | -15.7%
CC1(C)CC(=O)C(C=NCCN2CCN(C(=O)Cc3ccccc3)CC2)=C(O)C1 | -24.8%
COc1c(C)cc(C(=O)C2CCCN(S(=O)(=O)N(C)C)C2)cc1C (stereo not shown) | -66.5%
CCn1cc(CN2CCN(Cc3ccc(OC)c(C)c3C)C(CCO)C2)c(C)n1 (stereo not shown) | -23.1%
CN1CCN(CCC(=O)N2c3ccccc3Sc3ccc(Cl)cc32)CC1 | -48.9%
COc1cccc(/C=C2\SC(=N)N(c3ccc(F)cc3)C2=O)c1 | 9.22%
CCNC(=S)N1CCN(CCN=CC2=C(O)CC(C)(C)CC2=O)CC1 | -9.75%
O=C(CCSCCc1ccccn1)Nc1nccs1 | 30.1%
CCOC(=O)c1cc(-c2ccccc2)nc2c1c(C)nn2-c1ccccn1 | -6.42%
Cc1ccc(OC(=O)c2cncc(Br)c2)c(C)c1 | 16%
COc1ccc(CNCC(O)COc2cccc3c2OC(C)(C)C3)cc1.Cl (stereo not shown) | -60.5%
CN1CCN(CCCN2c3ccccc3Sc3ccc(C(F)(F)F)cc32)CC1.Cl | -30.4%
Cc1cccc2sc(NC(=O)CN(C)S(=O)(=O)c3ccc(Br)s3)nc12 | -2.49%
C/C(CC(=O)Nc1cccc(Cl)c1C)=N\NC(=O)Cc1csc(N)n1 | 2.42%
CC1(C)C2C/C(=N\O)C(C)(/[N+]([O-])=C/c3cccc([N+](=O)[O-])c3)CC21 (stereo not shown) | -10.7%
O=C(NO)c1ccccc1C(F)(F)F | 15.4%
Cc1ccc(C)c(N2CCN(S(=O)(=O)c3ccc4c(c3)CC(=O)N4C)CC2)c1 | -19.4%
Cc1ccc(NC(=O)C(C)Sc2nnc(-c3cccnc3)o2)cc1 (stereo not shown) | 11.9%
COc1ccc(CC(C)N2CCN(c3cccc(C(F)(F)F)c3)CC2)cc1OC (stereo not shown) | -65.9%
O=C(NCCCn1ccnc1)/C(=C/c1ccccc1)NC(=O)c1ccccc1 | -70.3%
CCOc1ccc(NC(=O)CSc2nc3ccccc3c(=O)n2CCNC(C)=O)cc1 | -6.93%
